Laboratory results as given in PubChem BioAssay (NCI).
Compounds without any hit were thinned out: in the full panel of roughly 83,000, 20% have a hit.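 Percent growth is the endpoint: 0 to 100 indicates growth inhibition (40 means 60% inhibition), 0 means no net growth, and negative values indicate cell death.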 Values without a mark were called inactive. Activity calls are given as the source filed them. Rule for the calls: active = growth percent below 10; inactive = the rest.

Each compound was assayed on MALME-3M melanoma (assay: NCI-60 one-dose screen, 48 h (100 = growth as untreated, 0 = no growth, -100 = all killed)). Conditions: 10 µM unless noted.

| Compound | growth |
| --- | --- |
| CCN(CC)c1nc(SCC(=O)Nc2nc3ccc(C)cc3s2)nc(-c2ccccc2)c1C#N | 103% |
| Cn1cc(-c2csc(-c3cccc(F)c3)n2)c2cccnc21 | -39.1% [100 µM] (active) |
| CCN1CCN(c2cc(C)nc(NCc3cc(Nc4ccnc5cc(Cl)ccc45)ccc3F)n2)CC1 | 107% |
| CSc1n(Cc2ccc3ccccc3c2)c(C)c[n+]1Cc1ccc2ccccc2c1 | -25.1% (active) |
| NC(=N\N=C/c1cccc([N+](=O)[O-])c1)/C(N)=N\N=C/c1cccc([N+](=O)[O-])c1 | 81.4% |
| COc1ccc(-c2csc(C3=C(O)CN(C(C)C)C3=N)n2)cc1OC | 96.4% |
| COc1ccc(-c2ccc3c(c2)sc2nc(-c4ccc(F)cc4)cn23)cc1 | 101% |
| Cc1ccc(S(=O)(=O)NCC[C@@H]2C[C@H]2c2cc3ccccc3s2)cc1 | 99.8% |
| Cc1cccc(NC(=O)CSc2nc3ccccc3[nH]2)c1 | 105% |
| C[n+]1cc2cc(C(N)=O)[nH]c3c(=N)c(Cl)c(N)c1c23 | 99.1% |
| CCN(CC)CCCNc1ccc(Nc2ccc(OC)cc2)cc1 | 104% |
| O=C1C=C[C@]2(C[C@@H](c3cccc(C(F)(F)F)c3)O[C@@H](c3cccc(C(F)(F)F)c3)O2)O1 | 36.4% |
| Cc1nc2c(c(N3CCCc4ccccc43)n1)CCC2 | 54.2% |
| Cc1cc(Cl)nc(NCc2cc(Nc3ccnc4cc(Cl)ccc34)ccc2F)n1 | 77.2% |
| COc1ccc(NC(=O)CSc2nnc(-c3cc(-c4ccc(S(N)(=O)=O)cc4)nc4ccccc34)n2-c2ccccc2)cc1 | 77.5% |
| COc1ccc(-c2nc3ccc4[nH]ncc4c3c3c2CCCC3)cc1B(O)O | 75% |
| CC/C=C\C[C@H](O)C/C=C1/C(=O)C=C[C@@H]1C/C=C\CCCCO | 34.7% |
| O=C(/C=C/c1c(Cl)nc2sccn12)c1nccs1 | 108% |
| O=c1[nH]ccc2nc(N3CCC(O)CC3)nc(Nc3ccc(N4CCOCC4)cc3)c12 | 28.4% |

| Compound | growth |
| --- | --- |
| COc1ccc2c(c1)CCCN2c1c2ccccc2nc2ccccc12 | 55.3% |
| COc1ccc(N=C(c2ccccc2)C2C(=O)c3ccccc3C2=O)cc1 | 103% |
| Cc1c(O)cc(-c2cnc(N/N=C\c3ccc(Cl)cc3)s2)c(O)c1C | 107% |
| NS(=O)(=O)c1ccc(-n2nc(C(=O)N/N=C\c3ccc(F)cc3)cc2-c2ccc(Cl)cc2)cc1 | 89.9% |
| CCN1CCN(c2nc(C)cc(NCc3cc(Nc4ccnc5cc(Cl)ccc45)ccc3F)n2)CC1 | -69% (active) |
| COc1ccc2[nH]c(O)c(/C=c3/cc4c(c(-c5ccc(F)c(OC)c5)n3)=Nc3ccccc3-4)c2c1 | -55.6% (active) |
| CCCCCS(=O)(=O)Nc1ccc(C(=O)O)cc1 | 98.2% |
| CN(C)CC1C(=O)O[C@H]2[C@H]1CC/C(COC(=O)c1cc3ccccc3[nH]1)=C\CC[C@@]1(C)O[C@@H]21 (some centres undefined) | -44.2% (active) |
| N#CC1=C(c2ccc(Br)cc2)NC(SCC(=O)c2ccc(Br)cc2)NC1=O (centres undefined) | 105% |
| O=c1c2c3c(sc2n2c(-c4cn(-c5ccccc5)nc4-c4ccc(Cl)cc4)nnc2n1Cc1ccccc1)CCCC3 | 97.4% |
| COc1cc(/C=C/C(=O)c2cccc(-n3cc(-c4ccccc4)[nH]c3=O)c2)ccc1O | 90.8% |
| CCCCCCCCCOc1c(OC)cc(C2CC(=O)Nc3c2c(C)nn3-c2nc3ccccc3[nH]2)cc1OC (centres undefined) | -58.3% (active) |
| Cc1ccc2c(c1)Sc1c(ccc3ccccc13)N2 | 90.7% |
| CC(C)(C)C(CCc1ccc(Cl)cc1)N1CCN(C2CCCCC2)CC1 (centres undefined) | 83.4% |
| COc1ccc(C2=NN(C(=O)c3cc(OC)c(OC)c(OC)c3)C(c3ccc(Cl)cc3)C2)cc1OC (centres undefined) | 63.1% |
| Cc1cc(NCc2cc(Nc3ccnc4cc(Cl)ccc34)ccc2F)nc(N2CCSCC2)n1 | -30.7% (active) |
| N#Cc1c(-c2cccc(Cl)c2)cc(-c2cccc(F)c2)[nH]c1=O | 99.9% |
| O=C(CSc1nnc(-c2ccc(NC(=O)c3cccnc3)cc2)o1)N[C@@H](Cc1ccc(O)cc1)C(=O)O | 102% |

The compounds below were run on MDA-MB-231 breast in the same assay as above. Conditions: 10 µM unless noted.

| Compound | growth |
| --- | --- |
| CCN(CC)c1nc(SCC(=O)Nc2nc3ccc(C)cc3s2)nc(-c2ccccc2)c1C#N | 78% |
| Cn1cc(-c2csc(-c3cccc(F)c3)n2)c2cccnc21 | -50.1% [100 µM] (active) |
| CCN1CCN(c2cc(C)nc(NCc3cc(Nc4ccnc5cc(Cl)ccc45)ccc3F)n2)CC1 | 26.4% |
| CSc1n(Cc2ccc3ccccc3c2)c(C)c[n+]1Cc1ccc2ccccc2c1 | -30.8% (active) |
| NC(=N\N=C/c1cccc([N+](=O)[O-])c1)/C(N)=N\N=C/c1cccc([N+](=O)[O-])c1 | 93.4% |
| COc1ccc(-c2csc(C3=C(O)CN(C(C)C)C3=N)n2)cc1OC | 81.1% |
| COc1ccc(-c2ccc3c(c2)sc2nc(-c4ccc(F)cc4)cn23)cc1 | 93.5% |
| Cc1ccc(S(=O)(=O)NCC[C@@H]2C[C@H]2c2cc3ccccc3s2)cc1 | 92.5% |
| Cc1cccc(NC(=O)CSc2nc3ccccc3[nH]2)c1 | 88.5% |
| C[n+]1cc2cc(C(N)=O)[nH]c3c(=N)c(Cl)c(N)c1c23 | 53.7% |
| CCN(CC)CCCNc1ccc(Nc2ccc(OC)cc2)cc1 | 34.6% |
| O=C1C=C[C@]2(C[C@@H](c3cccc(C(F)(F)F)c3)O[C@@H](c3cccc(C(F)(F)F)c3)O2)O1 | -57.2% (active) |
| Cc1nc2c(c(N3CCCc4ccccc43)n1)CCC2 | 18.1% |
| Cc1cc(Cl)nc(NCc2cc(Nc3ccnc4cc(Cl)ccc34)ccc2F)n1 | 54.4% |
| COc1ccc(NC(=O)CSc2nnc(-c3cc(-c4ccc(S(N)(=O)=O)cc4)nc4ccccc34)n2-c2ccccc2)cc1 | 72.8% |
| COc1ccc(-c2nc3ccc4[nH]ncc4c3c3c2CCCC3)cc1B(O)O | 69.3% |
| CC/C=C\C[C@H](O)C/C=C1/C(=O)C=C[C@@H]1C/C=C\CCCCO | 8.29% (active) |
| O=C(/C=C/c1c(Cl)nc2sccn12)c1nccs1 | 95.8% |
| O=c1[nH]ccc2nc(N3CCC(O)CC3)nc(Nc3ccc(N4CCOCC4)cc3)c12 | 64.3% |

| Compound | growth |
| --- | --- |
| COc1ccc2c(c1)CCCN2c1c2ccccc2nc2ccccc12 | 6.06% (active) |
| COc1ccc(N=C(c2ccccc2)C2C(=O)c3ccccc3C2=O)cc1 | 103% |
| Cc1c(O)cc(-c2cnc(N/N=C\c3ccc(Cl)cc3)s2)c(O)c1C | 95.4% |
| NS(=O)(=O)c1ccc(-n2nc(C(=O)N/N=C\c3ccc(F)cc3)cc2-c2ccc(Cl)cc2)cc1 | 74% |
| CCN1CCN(c2nc(C)cc(NCc3cc(Nc4ccnc5cc(Cl)ccc45)ccc3F)n2)CC1 | -31.1% (active) |
| COc1ccc2[nH]c(O)c(/C=c3/cc4c(c(-c5ccc(F)c(OC)c5)n3)=Nc3ccccc3-4)c2c1 | -47.5% (active) |
| CCCCCS(=O)(=O)Nc1ccc(C(=O)O)cc1 | 106% |
| CN(C)CC1C(=O)O[C@H]2[C@H]1CC/C(COC(=O)c1cc3ccccc3[nH]1)=C\CC[C@@]1(C)O[C@@H]21 (some centres undefined) | -41.2% (active) |
| N#CC1=C(c2ccc(Br)cc2)NC(SCC(=O)c2ccc(Br)cc2)NC1=O (centres undefined) | 105% |
| O=c1c2c3c(sc2n2c(-c4cn(-c5ccccc5)nc4-c4ccc(Cl)cc4)nnc2n1Cc1ccccc1)CCCC3 | 80.3% |
| COc1cc(/C=C/C(=O)c2cccc(-n3cc(-c4ccccc4)[nH]c3=O)c2)ccc1O | 90.3% |
| CCCCCCCCCOc1c(OC)cc(C2CC(=O)Nc3c2c(C)nn3-c2nc3ccccc3[nH]2)cc1OC (centres undefined) | -75% (active) |
| Cc1ccc2c(c1)Sc1c(ccc3ccccc13)N2 | 50.6% |
| CC(C)(C)C(CCc1ccc(Cl)cc1)N1CCN(C2CCCCC2)CC1 (centres undefined) | 12.3% |
| COc1ccc(C2=NN(C(=O)c3cc(OC)c(OC)c(OC)c3)C(c3ccc(Cl)cc3)C2)cc1OC (centres undefined) | 47.6% |
| Cc1cc(NCc2cc(Nc3ccnc4cc(Cl)ccc34)ccc2F)nc(N2CCSCC2)n1 | -8.18% (active) |
| N#Cc1c(-c2cccc(Cl)c2)cc(-c2cccc(F)c2)[nH]c1=O | 89.9% |
| O=C(CSc1nnc(-c2ccc(NC(=O)c3cccnc3)cc2)o1)N[C@@H](Cc1ccc(O)cc1)C(=O)O | 97.7% |
